FMDV antiviral = blocks foot and mouth disease virus; FMDV antiviral cell-based qHTS; Potency, µM (highest dose often 57.9 µM), for the others: at the top dose activity change, negative = inhibition, usual class: inhibitors; hit rate 1.2% among 410,000; calls by dose curve; tested in HEK293T cells; further: read-out not given here; nearly all actives have a fitted effect of over 45% in size
Sm TGR inh = S. mansoni TGR enzyme inhibition; Q962Y6; Potency, µM (titrated, usually from 114 µM), for inactives: at the top dose activity change, negative = inhibition, hits mostly inhibitors; hit rate 3% among 360,000; purified TGR, DTNB reduction, TNB absorbance 405 nm; AID 485364; active means well fitted inhibition curve with a large enough effect; inconclusive means small, poorly fitted or top-dose-only effect; inactive means no such curve, though single readings can be large or run the other way; further: nearly all actives have a fitted effect of over 60% in size
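TGR 20 nM + NADPH 100 uM (dispensed conc.), cpd preinc 15 min RT; start with NADPH (500 uM addition) then DTNB (15 mM addition). Kinetic TNB absorbance, 405 nm filter. Four-parameter Hill fit across titration.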
Vaccinia Venus = vaccinia inhibition (Venus reporter); hit rate 0.46% among 330,000; Potency, µM (top dose mostly 36.5 µM), without a hit: at the top dose activity change, negative = inhibition, hits mostly inhibitors; Vaccinia virus Venus reporter expression, fluorescence; AID 720580; calls by dose curve; tested in A549 cells; further: nearly all actives have a fitted effect of over 30% in size
LASV entry inh = Lassa virus entry inhibition; Lassa virus pseudotype entry inhibition, cell reporter; hit rate 1.2% among 300,000; Potency, µM (series often up to 37.9 µM), for the others: top-dose activity change, negative = inhibition, usual class: inhibitors; calls by dose curve; tested in HEK293 cells; further: nearly all actives have a fitted effect of over 50% in size
Marburg entry inh = blocks Marburg virus binding to or entry into cells | Marburg virus pseudotyped entry inhibition, cell reporter | Potency, µM (top dose mostly 37.8 µM), inactives show at the top dose activity change, negative = inhibition, hits mostly inhibitors | hit rate 1.8% among 300,000; calls by dose curve; tested in HEK293 cells
Vaccinia mCherry = vaccinia inhibition (mCherry reporter). Vaccinia virus mCherry reporter infection, fluorescence. Potency, µM (titrated, usually from 36.5 µM), for the others: top-dose activity change, negative = inhibition, hits mostly inhibitors. hit rate 0.63% among 310,000; calls by dose curve; tested in A549 cells; further: nearly all actives have a fitted effect of over 35% in size
An asterisk follows results filed as active; i = inactive; u = inconclusive; x = no result shown; ! = not confirmed by another sample; [ ] = another dose, or the depositor's remark. The list is not random: actives were taken first. Their share in the collection is about 5.4%. On the % scale 0 is the no-effect control and ±100 the full control effect; potency means the concentration at half of the fitted maximal effect.

SMILES	FMDV antiviral	Sm TGR inh	Vaccinia Venus	LASV entry inh	Marburg entry inh	Vaccinia mCherry
CC(=O)c1ccc(NC(=O)c2c3c(nc4ccccc24)C(=O)N(C2CCCCC2)C3)cc1	-12%	1%	-14%	-14%[46.1 µM]	x	-12%
CCCCN(Cc1cc2cc(OC)ccc2[nH]c1=O)C(=O)c1ccccn1	-27%	3%	u	-2%	1%	x
COc1cc(/C=N/NC(=O)CCn2cnc(-c3ccccc3)c2-c2ccccc2)ccc1O	-14%	-8%	u	u	u	8.9µM*
COC(=O)N[C@H](C(C(=O)OC)=C(C)NCc1ccccc1)c1ccco1	x	x	x	x	-24%[14.2 µM]	x
Cc1ccc(/C=N/c2sc3c(c2C(N)=O)CCCC3)o1	69%	22µM*	x	x	x	x
COc1cccc(NS(=O)(=O)c2ccc3c(c2)C2C=CCC2C(c2ccc(C(=O)O)cc2)N3)c1 (configuration not stated)	31%	u	-1%	u	u	-4%
CCC1(C)Cc2c(sc(NC(=S)NC(=O)c3ccccc3)c2C#N)CO1 (configuration not stated)	-2%	u	-13%	1%	14%	i
Cc1ccc(N2C(=O)C3C4C=CC(CNC(=S)Nc5cccc(Cl)c5)(O4)C3C2=O)cc1 (configuration not stated)	-8%	4µM*	-12%	u	u	i
COc1ccc(C(=O)NCC(c2ccco2)S(=O)(=O)c2cccs2)cc1OC (configuration not stated)	-16%	1.3µM*	-3%	-7%[46.1 µM]	x	-12%
O=C(O)[C@@H]1C[C@H](CP(=O)(O)O)CCN1	-22%	x	x	x	x	x
CC(/C=C/c1ccco1)=N/NC(=O)CNc1ccccc1C	3%	35µM*	-16%	-10%	22%[46.1 µM]	-16%
CC1CCC/C(=C\Nc2ccc(O)cc2)C1=O (configuration not stated)	33%	40µM*	x	-1%	17%	x
COC(=O)c1[nH]c2ccc(Br)cc2c1NC(=O)CN1CCN(C2CCCCC2)CC1	32µM*	-19%	x	u	6.5µM*	x
CCOc1cc(/C=C\[N+](=O)[O-])ccc1OCC(=O)N1CCOCC1	8.9µM*	10µM*	-5%	-8%	-10%[46.1 µM]	i
O=c1c2c(nc3cc(-c4ccccc4)[nH]n13)CCC2	-20%	18%	-21%	4µM*	-21%	x
O=C(Nc1ccc(NC(=O)c2ccco2)nc1)c1cccc(F)c1	-2%	3%	-9%	10µM*	u	-10%
CCn1c(=NC(=O)CCS(=O)(=O)c2ccccc2)sc2cccc(OC)c21	20µM*	-6%	-30%	u	u	u
CCOC(=O)Cn1nnc2c(sc3nc4c(c(-c5ccc(Cl)cc5)c32)CCC4)c1=O	0%	13%	-4%	u	u	x
O=C(O)c1ccc(/C=C2\COc3ccccc3C2=O)cc1	22µM*	u	-4%	u	u	-16%
CCCc1ccc(-c2ccc(/C=C/C(=O)O)cc2)nc1	0%	-20%	-5%	0.46µM*	0.23µM*	-7%
NC(=S)NN=C1CCCCCCCCC1	-25%	x	u	-1%	-12%	20µM*
CCC(=O)c1ccc(OCc2ccc(C(=O)OC)cc2)cc1	u	6%	-11%	u	10µM*	-1%
NCCSC1CC(=O)N(Cc2ccc(F)cc2)C1=O (configuration not stated)	-6%	7.9µM*	-10%	-8%	4%[46.1 µM]	-19%
Cc1ccc(/C=C/C(=O)OCC(=O)NCc2ccccc2)o1	-16%	u	-10%	-17%	0%[46.1 µM]	i
CCCCCCCC=CC1=CC2(C)CC1(C)C(CCCCCCC)CC2=O (configuration not stated)	x	x	x	x	17%[14.2 µM]	x
SMILES	FMDV antiviral	Sm TGR inh	Vaccinia Venus	LASV entry inh	Marburg entry inh	Vaccinia mCherry
CCSc1nnc(NC(=O)NC(CC)(C(F)(F)F)C(F)(F)F)s1	u	-6%	28µM*	u	u	x
Oc1cccc(-c2nc3c4c(ncn3n2)-c2ccccc2CC42CCCC2)c1	u	7%	18µM*	-17%[14.3 µM]	23µM*	13µM*
CC(C)C(=O)NCC1CCC2(CCN(Cc3ccc(-c4ccccc4Cl)o3)CC2)O1 (configuration not stated)	-1%	x	-23%	x	x	-24%
Cc1ccc(-c2cn3nc(N4CCCC(C(=O)Nc5ccc(F)cc5)C4)sc3n2)cc1 (configuration not stated)	-2%	9%	-13%	u	x	-2%
CC(=O)c1cccc(NC(=O)C2CCN(S(=O)(=O)c3ccc4c(c3)oc(=O)n4C)CC2)c1	-21%	-1%	1%	1%[46.1 µM]	-20%[46.1 µM]	1%
CCCCOc1ccc(C(=O)NCC2(c3ccc(OC)cc3)CCOCC2)cc1	-18%	0%	-2%	2.8µM*	u	-15%
COc1ccc(-c2noc(CSc3nnc(-c4ccncc4)n3-c3ccc(C)c(C)c3)n2)cc1	-25%	1%	-6%	-14%[46.1 µM]	u	-1%
CCn1cc2nc(SCc3cccc(C(F)(F)F)c3)n(Cc3ccc(C)cc3)c(=O)c2n1	0%	19%	-22%	-14%[46.1 µM]	x	-22%
CCCSC1=N/C(=C\C=C\c2ccco2)C(=O)S1	22%	32µM*	0%	-6%	-13%	-11%
O=C(O)c1ccccc1SC1CC(=O)N(c2ccccc2)C1=O (configuration not stated)	-10%	14µM*	-4%	2%	-13%	-9%
COc1ccc(Br)cc1CNC(=O)Cn1nc(C)n2c(cc3cc(F)ccc32)c1=O	-16%	3%	3%	x	6%[46.1 µM]	-2%
Cc1cc(C)c2nc(NC(=O)c3ccc(S(=O)(=O)N4CCC(C)CC4)cc3)sc2c1	-9%	3%	-6%	21%[46.1 µM]	x	-3%
COc1ccccc1-c1nc(S(=O)(=O)c2ccccc2)c(N2CCC(C)CC2)o1	-2%	2%	1%	-27%[46.1 µM]	u	-17%
O=C(COc1ccc(Cl)cc1)Nc1ccc2nc(SCC(=O)N3CCCC3)sc2c1	u	-11%	-10%	2%[46.1 µM]	-11%[46.1 µM]	0%
CCOc1ccc(C(=O)Nc2cccc(C)n2)cc1	-18%	26%	-19%	u	8.9µM*	-20%
O=C(c1ccc(COc2ccc(Br)cc2)o1)N1N=C(C(F)F)CC1(O)C(F)F (configuration not stated)	25µM*	4%	u	-56%	u	u
COc1ccc2c(COC(=O)c3cccc(S(=O)(=O)NCC(C)C)c3)cc(=O)oc2c1	0%	89µM*	-20%	u	-15%	-3%
CCCCN(C)CCNC(=S)Nc1ccc2nc(N3CCN(CC)CC3)cc(C)c2c1	-9%	4%	u	7.1µM*	u	u
COc1cc(/C=N/NC(=O)c2cc(-c3ccccc3)nc3ccccc23)ccc1O	2%	6%	-6%	u	u	-24%
CCn1c(SCC(=O)N2CCN(c3ccccc3)CC2)nnc1-c1c[nH]c2ccccc12	u	-1%	u	x	x	u

Bioassay records deposited in PubChem BioAssay by National Center for Advancing Translational Sciences (NCATS).
